Measured values as given in PubChem BioAssay (NCATS).
Records with an inconclusive call do not appear. Calls of active or inactive are those of the source. Unless noted, the call rests on the fitted dose curve; in most records, active means well fitted curve in the direction sought with a large enough effect; inconclusive means small, poorly fitted or top-dose-only effect, or another doubt; inactive means no such curve, though single readings can be large; an effect the other way counts as inactive or inconclusive.

Experiments:
[1] = target: Lysosomal acid glucosylceramidase (Homo sapiens) (UniProt P04062); assay: Glucocerebrosidase-p2 (AID 348; in the data active means potency below about 10 µM; further: potency means the concentration at half of the fitted maximal effect); conditions: purified GBA, blue fluorogenic substrate, 40 min
Lysosomal acid glucosylceramidase (Homo sapiens), sequence (P04062 whole entry, looked up): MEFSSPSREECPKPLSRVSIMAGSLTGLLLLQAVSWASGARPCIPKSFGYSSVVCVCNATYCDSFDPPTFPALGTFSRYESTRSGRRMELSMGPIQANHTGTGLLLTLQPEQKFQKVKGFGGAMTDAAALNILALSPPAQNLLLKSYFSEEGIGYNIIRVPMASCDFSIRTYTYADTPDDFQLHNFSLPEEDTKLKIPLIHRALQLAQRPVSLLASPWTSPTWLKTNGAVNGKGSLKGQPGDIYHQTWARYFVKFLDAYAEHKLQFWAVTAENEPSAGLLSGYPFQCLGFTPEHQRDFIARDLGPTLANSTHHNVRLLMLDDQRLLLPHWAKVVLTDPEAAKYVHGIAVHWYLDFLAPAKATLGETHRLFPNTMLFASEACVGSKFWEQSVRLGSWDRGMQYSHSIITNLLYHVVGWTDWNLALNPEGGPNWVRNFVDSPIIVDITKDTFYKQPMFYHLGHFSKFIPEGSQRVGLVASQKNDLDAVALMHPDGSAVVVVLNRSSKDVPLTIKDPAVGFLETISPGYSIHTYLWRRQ
Method in brief: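 Compounds titrated from 0.6 nM upwards against 0.2 nM enzyme in pH 5.9 citric acid/KH2PO4, taurocholate, tween-20; blue fluorogenic substrate 80 uM, 40 min room temperature, stopped and read Ex 365/Em 440 for AC50.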

[2] = AP1 Signaling Pathway (AID 357; active means well fitted curve in either direction with a large enough effect, not every such curve was filed as active;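 further: ME-180 reporter cells stimulated with EGF at its EC50 level; on the % scale 0 is the no-effect control and ±100 the full control effect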); conditions: ME-180 AP-1-bla reporter, EGF-induced, beta-lactamase ratio, 5 h; at 7.69 µM (top of the series) unless noted
Method in brief: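 Cells are seeded overnight, exposed to compound titrations and an EC50 level of EGF for 5 hours at 37 °C, then loaded with CCF4 dye for 2.5 hours. Beta-lactamase activity under the AP-1 element is read as a blue/green ratio.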

[3] = target: Cytochrome P450 1A2 (Homo sapiens) (UniProt P05177); assay: p450-cyp1a2 (AID 410; calls by dose curve; further: potency means the concentration at half of the fitted maximal effect); conditions: recombinant CYP1A2, luciferin-ME demethylation, luminescence; series mostly up to 57 µM
Cytochrome P450 1A2 (Homo sapiens), sequence (P05177 whole entry, looked up): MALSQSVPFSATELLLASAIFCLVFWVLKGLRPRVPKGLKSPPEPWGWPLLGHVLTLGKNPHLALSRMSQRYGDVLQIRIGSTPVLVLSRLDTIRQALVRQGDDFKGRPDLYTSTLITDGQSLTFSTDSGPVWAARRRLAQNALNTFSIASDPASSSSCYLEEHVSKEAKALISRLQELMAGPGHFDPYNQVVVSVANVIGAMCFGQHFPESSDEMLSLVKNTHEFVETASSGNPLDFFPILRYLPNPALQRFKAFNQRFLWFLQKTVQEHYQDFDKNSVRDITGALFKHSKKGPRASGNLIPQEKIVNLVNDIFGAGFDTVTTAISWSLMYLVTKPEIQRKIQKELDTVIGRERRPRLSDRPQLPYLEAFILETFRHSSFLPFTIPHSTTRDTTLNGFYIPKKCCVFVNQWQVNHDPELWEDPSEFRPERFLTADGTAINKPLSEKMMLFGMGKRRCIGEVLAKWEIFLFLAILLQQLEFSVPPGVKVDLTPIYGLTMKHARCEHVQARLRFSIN
Method in brief: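 Inhibition was calculated relative to 57 uM furafylline (full inhibition). The reaction used human CYP1A2 at 20nM with Luciferin-ME at its Km, 100uM, driven by an NADPH-regenerating system for 60 min at room temperature.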

[4] = NFAT Signaling Pathway (AID 444; active means well fitted curve in either direction with a large enough effect, not every such curve was filed as active;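 further: carbachol stimulus at about its EC50 of 1 µM final; on the % scale 0 is the no-effect control and ±100 the full control effect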); conditions: Jurkat NFAT-bla M1, carbachol, beta-lactamase ratio, 5 h; at 7.69 µM (top of the series) unless noted
Method in brief: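 Jurkat cells with NFAT-driven β-lactamase reporter and co-expressed M1 receptor, stimulated with carbachol (final 1 uM, ~EC50), compound titration, 5 h at 37 °C. CCF4 loaded 1 h at RT; 460/530 nm ratio gave %activity and AC50.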

[5] = Stat Signaling Pathway (AID 446; active means well fitted curve in either direction with a large enough effect, not every such curve was filed as active;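 further: ME-180 cervical cancer cells given 40 pM IL-6 alongside compound; SIE-controlled beta-lactamase reporter measured as 460/530 nm FRET emission ratio; on the % scale 0 is the no-effect control and ±100 the full control effect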); conditions: ME-180 SIE beta-lactamase reporter, IL-6 stimulated, 5 h; at 7.69 µM (top of the series) unless noted
Method in brief: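 ME-180 SIE-bla cells; overnight plating; cpd + IL-6 40 pM, 5 h, 37 C; LiveBLAzer 2.5 h RT; 460/530 nm emission ratio. Normalized to 300 pM IL-6 and 125 nM JAK inhibitor controls.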

[6] = target: Glucocorticoid receptor (Homo sapiens) (UniProt P04150); assay: GR-GFP Redistribution (AID 450;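 active means compounds whose dose series gives a full or clear partial fitted curve of increased nuclear translocation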; further: potency means the concentration at half of the fitted maximal effect); conditions: U2OS GR-GFP nuclear translocation, laser cytometry, 2 h
Glucocorticoid receptor (Homo sapiens), sequence (P04150 whole entry, looked up, the tested form may be a part): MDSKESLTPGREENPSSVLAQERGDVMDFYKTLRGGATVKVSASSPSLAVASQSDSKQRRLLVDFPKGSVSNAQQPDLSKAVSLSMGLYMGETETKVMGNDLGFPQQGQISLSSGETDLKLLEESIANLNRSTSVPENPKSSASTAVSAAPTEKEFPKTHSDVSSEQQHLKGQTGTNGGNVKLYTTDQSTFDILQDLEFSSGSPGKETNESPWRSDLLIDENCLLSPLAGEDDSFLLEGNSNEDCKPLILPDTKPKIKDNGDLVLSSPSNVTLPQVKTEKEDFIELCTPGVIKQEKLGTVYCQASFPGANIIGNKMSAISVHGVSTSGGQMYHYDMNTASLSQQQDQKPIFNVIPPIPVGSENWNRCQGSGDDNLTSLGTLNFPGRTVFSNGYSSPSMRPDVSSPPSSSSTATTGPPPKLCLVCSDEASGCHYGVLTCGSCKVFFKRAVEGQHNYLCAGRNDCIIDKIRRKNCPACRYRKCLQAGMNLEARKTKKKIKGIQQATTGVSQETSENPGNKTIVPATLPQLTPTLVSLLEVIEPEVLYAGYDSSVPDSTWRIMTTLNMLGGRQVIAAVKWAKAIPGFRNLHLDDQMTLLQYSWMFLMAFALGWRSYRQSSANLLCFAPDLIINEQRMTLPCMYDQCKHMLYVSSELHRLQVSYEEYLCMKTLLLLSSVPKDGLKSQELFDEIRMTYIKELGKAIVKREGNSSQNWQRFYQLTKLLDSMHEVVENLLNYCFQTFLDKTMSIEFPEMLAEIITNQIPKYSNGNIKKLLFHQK

[7] = target: Glucocorticoid receptor (Homo sapiens) (UniProt P04150); assay: GR-EFC Redistribution (AID 451; calls by dose curve; further: potency means the concentration at half of the fitted maximal effect); conditions: CHO-K1 GR-EFC translocation, beta-gal luminescence, 2 h
Method in brief: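 CHO-K1 cells expressing nuclear EA and GR-ED fragments of b-gal; compounds titrated up to 46 uM final, 2 h at 37 C. GR nuclear translocation read as complemented b-gal luminescence after 1 h RT detection.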

[8] = target: Mitogen-activated protein kinase 10 (Mus musculus) (UniProt Q61831); assay: JNK3 AlphaScreen Assay (AID 530; active means well fitted curve in either direction with a large enough effect, not every such curve was filed as active;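 further: kinase came from lysate of stimulated human HepG2 cells; signal reports phosphorylation of biotinylated GST-cJun 1-79 at Ser73 with 10 µM ATP; on the % scale 0 is the no-effect control and ±100 the full control effect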); conditions: JNK3 lysate, c-Jun phosphorylation; series mostly up to 57.1 µM
Method in brief: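 qHTS format: compounds tested as titrations against IL-1beta/TNF-alpha-activated HepG2 lysate JNK3 with biotin-GST-cJun substrate and 10 uM ATP at room temperature. Loss of anti-phospho-cJun AlphaScreen signal indicates inhibition.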

[9] = target: 3',5'-cyclic-AMP phosphodiesterase 4B (Homo sapiens) (UniProt Q07343); assay: qHTS Assay for Inhibitors of PDE-IV (AID 607; active means well fitted activation curve with a large enough effect in the main read-out, with a control signal flat, not every such curve was filed as active; further: % of control where 0% means no effect); conditions: HEK293 ACTOne CNG channel cells, membrane potential fluorescence; series mostly up to 22.9 µM
3',5'-cyclic-AMP phosphodiesterase 4B (Homo sapiens), sequence (Q07343 whole entry, looked up): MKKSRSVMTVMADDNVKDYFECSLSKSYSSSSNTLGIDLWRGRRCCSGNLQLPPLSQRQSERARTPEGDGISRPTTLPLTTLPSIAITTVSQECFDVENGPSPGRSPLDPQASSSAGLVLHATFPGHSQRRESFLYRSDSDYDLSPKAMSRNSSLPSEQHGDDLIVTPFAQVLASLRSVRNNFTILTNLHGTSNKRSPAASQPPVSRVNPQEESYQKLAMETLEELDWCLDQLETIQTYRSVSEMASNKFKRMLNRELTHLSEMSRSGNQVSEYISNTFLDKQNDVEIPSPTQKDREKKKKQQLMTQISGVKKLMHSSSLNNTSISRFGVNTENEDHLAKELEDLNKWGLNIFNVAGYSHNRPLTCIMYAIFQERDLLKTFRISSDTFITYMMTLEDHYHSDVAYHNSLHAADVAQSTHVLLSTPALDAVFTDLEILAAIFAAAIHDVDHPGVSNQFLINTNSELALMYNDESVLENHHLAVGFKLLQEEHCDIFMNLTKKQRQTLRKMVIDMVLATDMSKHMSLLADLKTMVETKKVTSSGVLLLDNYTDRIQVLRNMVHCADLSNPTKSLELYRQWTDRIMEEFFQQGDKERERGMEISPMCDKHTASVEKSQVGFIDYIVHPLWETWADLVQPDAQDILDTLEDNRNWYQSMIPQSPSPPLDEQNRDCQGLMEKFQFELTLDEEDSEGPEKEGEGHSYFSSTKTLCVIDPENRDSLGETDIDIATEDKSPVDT
Method in brief: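 ACTOne HEK293 cells carry a modified cAMP-gated CNG channel and express endogenous PDE4; plated 1000 cells/well, compounds up to 22.9 uM final. Membrane-potential dye fluorescence (ex 535/em 590) was read; parental cells received 10 uM forskolin + 100 uM RO 20-1724.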

[10] = qHTS Assay for Lipid Storage Modulators (AID 1519; calls by dose curve); conditions: Drosophila S3 cells, BODIPY lipid droplet/cell ratio, laser cytometry, cells loaded with oleic acid; for activity change, negative = inhibition: at 57.5 µM (top of the series)
Method in brief: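 Cells seeded at 5,000 per well were treated with compounds over a concentration series and loaded with oleic acid (400 uM, as added). Lipid droplet fluorescence (488 nm excitation, 500-530 nm channel) was read by laser-scanning cytometry and normalized to 20 uM Triacsin C.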

[11] = target: Dual specificity protein kinase CLK4 (Homo sapiens) (UniProt Q9HAZ1); assay: qHTS Assay for Inhibitors of CDC-like Kinase 4 (Kinase-Glo Assay) (AID 1770); conditions: recombinant Clk4, Kinase-Glo ATP depletion luminescence; series mostly up to 66.7 µM; further: on the % scale 0 is the no-effect control and ±100 the full control effect; nearly all actives have a fitted effect of over 65% in size
Dual specificity protein kinase CLK4 (Homo sapiens), sequence (Q9HAZ1 whole entry, looked up): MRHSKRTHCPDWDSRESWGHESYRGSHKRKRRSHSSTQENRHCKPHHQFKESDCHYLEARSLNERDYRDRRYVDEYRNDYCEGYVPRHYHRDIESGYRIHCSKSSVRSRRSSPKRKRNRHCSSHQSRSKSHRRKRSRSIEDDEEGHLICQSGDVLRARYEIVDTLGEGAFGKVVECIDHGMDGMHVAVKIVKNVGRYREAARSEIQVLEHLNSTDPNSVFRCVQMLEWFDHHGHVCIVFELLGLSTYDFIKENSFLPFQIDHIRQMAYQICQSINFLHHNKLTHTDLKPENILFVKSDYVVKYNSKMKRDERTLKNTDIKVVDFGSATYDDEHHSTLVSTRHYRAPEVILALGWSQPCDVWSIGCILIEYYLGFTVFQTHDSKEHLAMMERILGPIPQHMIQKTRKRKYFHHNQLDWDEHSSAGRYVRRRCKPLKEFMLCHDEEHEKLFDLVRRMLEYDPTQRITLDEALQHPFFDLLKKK
Method in brief: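 Clk4 25 nM, RS peptide 100 uM, ATP 1 uM, pH 7.5 Tris, 10 mM MgCl2, 2.5 mM DTT; 4.5 h RT; ATP depletion read by Kinase-Glo luminescence.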

[12] = target: Dual specificity protein kinase CLK4 (Homo sapiens) (UniProt Q9HAZ1); assay: qHTS Assay for Inhibitors of CDC-like Kinase 4 (ADP-Glo Assay) (AID 1771); conditions: recombinant CLK4, ADP-Glo luminescence; series mostly up to 80 µM; further: on the % scale 0 is the no-effect control and ±100 the full control effect; nearly all actives have a fitted effect of over 70% in size
Method in brief: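 Kinase reaction: Clk4 at 25 nM, RS repeat peptide substrate at 100 uM, ATP at 1 uM, 1 hr, room temperature. Product ADP detected as luciferase signal via ADP-Glo.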

[13] = target: Dual specificity protein kinase CLK4 (Homo sapiens) (UniProt Q9HAZ1); assay: qHTS Assay for Inhibitors of CDC-like Kinase 4 (ADP-FP Assay) (AID 1795); conditions: Transcreener ADP fluorescence polarization; series mostly up to 50 µM;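 further: recombinant human CLK4 phosphorylating RS repeat peptide at 1 µM ATP; on the % scale 0 is the no-effect control and ±100 the full control effect; nearly all actives have a fitted effect of over 60% in size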
Method in brief: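 Kinase activity was followed as ADP output, converted from fluorescence polarization with a calibration curve. Reactions ran one hour at low ATP (1 uM) with RS peptide substrate.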

[14] = target: Ubiquitin carboxyl-terminal hydrolase 1 (Homo sapiens) (UniProt O94782); assay: Inhibitors of USP1/UAF1: Pilot qHTS (AID 504865); conditions: purified USP1/UAF1, Ub-rhodamine cleavage fluorescence; series mostly up to 54.9 µM;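 further: rhodamine fluorescence freed from ubiquitin-rhodamine substrate followed over time; top concentration of the series differs between compounds; on the % scale 0 is the no-effect control and ±100 the full control effect; nearly all actives have a fitted effect of over 35% in size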
Ubiquitin carboxyl-terminal hydrolase 1 (Homo sapiens), sequence (O94782 whole entry, looked up): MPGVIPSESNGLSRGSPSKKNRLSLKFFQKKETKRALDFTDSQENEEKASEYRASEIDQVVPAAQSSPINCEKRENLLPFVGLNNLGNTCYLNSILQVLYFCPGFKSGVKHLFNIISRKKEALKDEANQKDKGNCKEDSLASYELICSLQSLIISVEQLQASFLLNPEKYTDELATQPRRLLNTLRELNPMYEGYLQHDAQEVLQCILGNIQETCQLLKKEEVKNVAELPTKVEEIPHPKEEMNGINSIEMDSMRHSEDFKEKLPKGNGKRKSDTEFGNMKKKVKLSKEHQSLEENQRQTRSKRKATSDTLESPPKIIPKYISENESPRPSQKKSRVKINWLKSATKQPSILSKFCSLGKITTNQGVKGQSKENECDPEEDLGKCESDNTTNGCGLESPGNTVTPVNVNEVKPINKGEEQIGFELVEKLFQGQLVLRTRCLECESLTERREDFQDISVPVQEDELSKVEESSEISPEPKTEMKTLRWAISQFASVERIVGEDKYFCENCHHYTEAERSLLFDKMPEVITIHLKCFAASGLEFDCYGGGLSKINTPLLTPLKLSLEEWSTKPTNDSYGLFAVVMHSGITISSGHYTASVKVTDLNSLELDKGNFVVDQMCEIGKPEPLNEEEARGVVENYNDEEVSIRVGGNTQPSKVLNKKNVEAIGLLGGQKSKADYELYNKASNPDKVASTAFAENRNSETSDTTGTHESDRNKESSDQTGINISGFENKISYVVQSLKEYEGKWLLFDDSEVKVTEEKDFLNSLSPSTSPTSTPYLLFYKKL
Method in brief: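 Enzyme-free wells gave the negative control, while test wells held 1nM USP1/UAF1 preincubated with compound for 15 min at room temperature. Ub-Rho at 150nM final started the reaction, and fluorescence at 480/540 nm was recorded kinetically.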

[15] = Primary qHTS for small molecule stabilizers of the endoplasmic reticulum resident proteome: Secreted ER Calcium Modulated Protein (SERCaMP) assay (AID 1508630); conditions: SH-SY5Y GLuc-SERCaMP (Gaussia luciferase released on ER calcium loss) secretion, thapsigargin, luminescence; series mostly up to 38.4 µM; further: on the % scale 0 is the no-effect control and ±100 the full control effect
Method in brief: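 GLuc-SERCaMP-expressing SH-SY5Y cells, pretreated 16 h with compound, are challenged with thapsigargin to empty ER calcium stores; after 4 h, coelenterazine is added directly to the medium and luminescence is imaged.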

[16] = target: Rap guanine nucleotide exchange factor 3 (Homo sapiens) (UniProt O95398); assay: Confirmatory qHTS for agonist of cAMP-regulated guanine nucleotide exchange factor 3 (EPAC1) (AID 1645881); conditions: EPAC1 Rap1B BODIPY-GDP exchange fluorescence, 100% = cAMP control response; series mostly up to 154 µM;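 further: EPAC1 catalysed release of BODIPY-GDP from Rap1B seen as fluorescence loss; nearly all actives have a fitted effect of over 75% in size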
[17] = target: Rap guanine nucleotide exchange factor 4 (Homo sapiens) (UniProt Q8WZA2); assay: Confirmatory qHTS for agonist of cAMP-regulated guanine nucleotide exchange factor 4 (EPAC2) (AID 1645884); conditions: EPAC2 GEF activity, Rap1B-BODIPY-GDP fluorescence, percent relative to cAMP agonist control; series mostly up to 154 µM;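 further: nucleotide exchange releases bodipy-GDP from Rap1 and this lowers its fluorescence; on the % scale 0 is the no-effect control and ±100 the full control effect; nearly all actives have a fitted effect of over 65% in size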
Rap guanine nucleotide exchange factor 4 (Homo sapiens), sequence (Q8WZA2 whole entry, looked up): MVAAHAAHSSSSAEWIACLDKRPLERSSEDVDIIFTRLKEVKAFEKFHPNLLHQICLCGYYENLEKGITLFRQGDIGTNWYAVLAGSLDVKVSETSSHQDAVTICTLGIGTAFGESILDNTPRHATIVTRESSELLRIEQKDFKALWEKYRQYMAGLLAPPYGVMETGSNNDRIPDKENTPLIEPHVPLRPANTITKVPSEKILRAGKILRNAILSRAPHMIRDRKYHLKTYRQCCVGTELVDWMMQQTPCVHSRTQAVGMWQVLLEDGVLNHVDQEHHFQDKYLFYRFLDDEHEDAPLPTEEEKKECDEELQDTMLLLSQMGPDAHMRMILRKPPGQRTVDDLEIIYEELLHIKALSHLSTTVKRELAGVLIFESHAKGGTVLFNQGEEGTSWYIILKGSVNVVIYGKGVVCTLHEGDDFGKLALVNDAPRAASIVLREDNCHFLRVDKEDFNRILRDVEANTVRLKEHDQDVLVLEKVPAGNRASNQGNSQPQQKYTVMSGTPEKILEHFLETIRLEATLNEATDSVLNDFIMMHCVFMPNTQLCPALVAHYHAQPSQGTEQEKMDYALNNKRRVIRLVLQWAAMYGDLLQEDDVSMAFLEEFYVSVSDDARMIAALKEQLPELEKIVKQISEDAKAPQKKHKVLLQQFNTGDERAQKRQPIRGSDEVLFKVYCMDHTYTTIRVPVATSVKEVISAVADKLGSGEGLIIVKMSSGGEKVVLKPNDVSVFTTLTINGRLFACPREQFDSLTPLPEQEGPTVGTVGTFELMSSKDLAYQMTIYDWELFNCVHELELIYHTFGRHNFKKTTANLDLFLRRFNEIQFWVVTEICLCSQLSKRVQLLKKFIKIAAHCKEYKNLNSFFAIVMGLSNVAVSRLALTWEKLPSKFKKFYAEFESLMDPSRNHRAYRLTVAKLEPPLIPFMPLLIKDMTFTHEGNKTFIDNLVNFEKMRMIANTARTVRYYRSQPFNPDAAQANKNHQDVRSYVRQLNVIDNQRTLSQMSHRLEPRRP

[18] = target: Rap guanine nucleotide exchange factor 4 (Homo sapiens) (UniProt Q8WZA2); assay: Confirmatory qHTS for antagonist of cAMP-regulated guanine nucleotide exchange factor 4 (EPAC2) (AID 1645885); conditions: EPAC2 Rap1B-BODIPY-GDP exchange fluorescence, biochemical; series mostly up to 114 µM; further: on the % scale 0 is the no-effect control and ±100 the full control effect; nearly all actives have a fitted effect of over 25% in size
[19] = target: Cytochrome P450 3A4 (Homo sapiens) (UniProt P08684); assay: qHTS Assay for Activators of Cytochrome P450 3A4 (AID 885); conditions: recombinant CYP3A4, Luciferin-PPXE luminescence, 60 min; series mostly up to 57.1 µM; further: nearly all actives have a fitted effect of over 65% in size
Method in brief: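 20nM CYP3A4 + 25uM Luciferin-PPXE (=KM), 200mM KPO4; cpd 10 min RT; NADPH regen, 60 min RT; stop w/ detection buffer, 20 min; luminescence. Normalized to 57 uM ketoconazole.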

[20] = measured here: cell count channel max response
[21] = measured here: lipid channel max response

FC(F)(F)c1ccccc1-c1cc(NCCN2CCOCC2)ncn1
25.8%: max response [10, 20]
active: Potency [3] 12.6 µM
30.8%: max response [10, 21]
inactive: Potency [1] > 11.4 µM | activity change, negative = inhibition [2] 10.7% | activity change, negative = inhibition [4] 27.7% | activity, negative = inhibition [5] 14.2% | Potency [6] > 46 µM | Potency [7] > 46 µM | outcome [8] | Potency [9] | activity change, negative = inhibition [10] 5.67% | Potency [11] | Potency [12] | Potency [13] | Potency [14] | Potency [15]

Cc1noc(C)c1C(=O)N1CCC2(CCN(Cc3ccc(C#N)cc3)CC2)CC1
10.9%: max response [10, 21]
9.89%: max response [10, 20]
inactive: Potency [1] > 11.4 µM | activity change, negative = inhibition [2] 22% | activity, negative = inhibition [5] 2.67% | Potency [7] > 46 µM | Potency [9] | activity change, negative = inhibition [10] -1.31% | Potency [15] | outcome [16] | outcome [17] | Potency [18]

COc1cc(C(=O)Oc2ccc3c(OC)c4ccoc4nc3c2OC)cc(OC)c1OC
inactive: Potency [15]

CN(C)c1ncc2nc(-c3cccs3)c(=O)n(CCC#N)c2n1
inactive: Potency [1] > 11.4 µM | activity change, negative = inhibition [2] 0.25% | activity change, negative = inhibition [4] -7.03% | activity, negative = inhibition [5] 4.64% | Potency [6] > 9.22 µM | Potency [7] > 46 µM | outcome [8] | Potency [9] | activity change, negative = inhibition [10] 5.59% | Potency [11] | Potency [12] | Potency [13] | Potency [14] | Potency [15] | Potency [18]
26.4%: max response [10, 21]
20.3%: max response [10, 20]

CCNc1ncc2nc(-c3ccc(F)cc3)c(=O)n(CCOC)c2n1
22.2%: max response [10, 20]
active: Potency [3] 2 µM
inactive: Potency [1] > 11.4 µM | activity change, negative = inhibition [2] -5.66% | activity change, negative = inhibition [4] -3.34% | activity, negative = inhibition [5] 10.5% | Potency [6] > 9.22 µM | Potency [7] > 46 µM | outcome [8] | Potency [9] | activity change, negative = inhibition [10] 6.73% | Potency [11] | Potency [12] | Potency [13] | Potency [14] | Potency [15]
28.8%: max response [10, 21]

O=C(c1cnccn1)N1CCC[C@@]2(CCN(C(c3ccccc3)c3ccccc3)C2)C1
active: Potency [3] 15.8 µM
5.21%: max response [10, 21]
inactive: Potency [1] > 11.4 µM | activity change, negative = inhibition [2] 0.193% | activity change, negative = inhibition [4] 11.2% | activity, negative = inhibition [5] 16.5% | Potency [7] > 46 µM | outcome [8] | Potency [9] | Potency [19] | activity change, negative = inhibition [10] -1.1% | Potency [15] | outcome [16] | outcome [17]
3.2%: max response [10, 20]
